Measurements reported in PubChem BioAssay (EPA / NIEHS).
Records with an inconclusive call do not appear. The source made the active and inactive calls. How the source made its calls, unless noted: active means hit-call score of the fitted dose curve at least 0.9, where 1 is the maximum; inconclusive means response in the unintended direction; inactive means score below 0.9.

Tests used:
[1] = ATG_Oct_MLP_CIS: Attagene CIS-FACTORIAL HepG2 Assay for human Octamer-Binding Transcription Factor (Oct) (AID 2282993; active means hit-call score of the fitted dose curve at least 0.9, where 1 is the maximum; inactive means score below 0.9); conditions: HepG2 Attagene cis-factorial Oct reporter, mRNA; actives raise or lower the signal
In short: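 Multiplexed cis-reporter assay in human liver HepG2 cells, 24 h incubation. Reporter RNA amplified and labelled, then resolved by capillary electrophoresis; DMSO serves as negative control and baseline.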

[2] = biological target: Cellular tumor antigen p53 (Homo sapiens) (UniProt P04637); test: ATG_p53_CIS: Attagene CIS-FACTORIAL HepG2 Assay for human p53 Transcription Factor (AID 2282994; active means hit-call score of the fitted dose curve at least 0.9, where 1 is the maximum; inactive means score below 0.9); conditions: HepG2 p53 cis-element reporter, Attagene mRNA; actives raise or lower the signal
In short: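 Using HepG2 hepatoma cells carrying cis-acting multiplexed reporters, mRNA induction is detected after a 24 h exposure. Gain- and loss-of-signal responses are fitted relative to DMSO-treated cells.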

[3] = biological target: human RAR-related Orphan Receptor beta (RORb), RORB (gene 6096) (UniProt Q92753); test: ATG_RORb_TRANS: Attagene TRANS-FACTORIAL HepG2 Assay for human RAR-related Orphan Receptor beta (RORb) (AID 2283010)
In short: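 HepG2 cells were transiently transfected with multiplexed GAL4-UAS reporter units expressing chimeric nuclear receptor–GAL4 proteins, then dosed for 24 h. Reporter mRNA was quantified by RT-PCR with fluorescent labelling and capillary electrophoresis; gain of signal was fitted relative to DMSO.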

[4] = biological target: Peroxisome proliferator-activated receptor gamma (Homo sapiens) (UniProt P37231); test: ATG_PPARg_TRANS: Attagene TRANS-FACTORIAL HepG2 Assay for human Peroxisome Proliferator-activated Receptor-gamma (PPARg) (AID 2283007)
In short: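 Read-out: reporter mRNA induction, detected by fluorescence after RT-PCR and capillary electrophoresis. Transiently transfected human HepG2 liver cells carrying a chimeric NR-Gal4 construct were dosed for 24 h; activity was fitted upward relative to DMSO.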

[5] = biological target: Nuclear receptor subfamily 1 group I member 2 (Homo sapiens) (UniProt O75469); test: ATG_PXR_TRANS: Attagene TRANS-FACTORIAL HepG2 Assay for human Pregnane X Receptor (PXR) (AID 2283008)
In short: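 Fluorescence intensity of FAM-labelled, HpaI-digested reporter amplicons, separated by capillary electrophoresis, quantifies induction. HepG2 cells with PXR-Gal4 trans-reporter system were exposed 24 h; DMSO defines baseline.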

[6] = biological target: Retinoic acid receptor RXR-alpha (Homo sapiens) (UniProt P19793); test: ATG_RXRa_TRANS: Attagene TRANS-FACTORIAL HepG2 Assay for human Retinoid X Receptor alpha (RXRa) (AID 2283012)
In short: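 HepG2 cells transiently transfected with multiplexed GAL4-UAS reporter units and chimeric NR-GAL4 fusions, dosed 24 h. Reporter mRNA measured by RT-PCR, FAM labelling, HpaI digestion and capillary electrophoresis; gain-of-signal fitted relative to DMSO baseline.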

[7] = biological target: human Retinoid X Receptor beta (RXRb), RXRB (gene 6257) (UniProt P28702); test: ATG_RXRb_TRANS: Attagene TRANS-FACTORIAL HepG2 Assay for human Retinoid X Receptor beta (RXRb) (AID 2283013)
In short: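 HepG2 cells transiently transfected with multiplexed reporter units driven by GAL4-UAS and exogenous chimeric NR-Gal4 proteins; treated 24 h. Reporter mRNA measured by RT-PCR, 6-FAM labelling and capillary electrophoresis; gain-of-signal fitted versus DMSO baseline.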

[8] = biological target: human Thyroid Receptor alpha (THRa1), THRA (gene 7067) (UniProt P10827); test: ATG_THRa1_TRANS: Attagene TRANS-FACTORIAL HepG2 Assay for human Thyroid Receptor alpha (THRa1) (AID 2283014)
In short: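 HepG2 cells transiently transfected with chimeric NR-Gal4 and GAL4-UAS reporter units, dosed 24 h. Reporter mRNA quantified by RT-PCR, fluorescent labeling, HpaI digestion and capillary electrophoresis; gain-of-signal fit versus DMSO.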

[9] = biological target: human Retinoic Acid Receptor beta (RARb), RARB (gene 5915) (UniProt P10826); test: ATG_RARb_TRANS: Attagene TRANS-FACTORIAL HepG2 Assay for human Retinoic Acid Receptor beta (AID 2283004)
In short: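 HepG2 cells were transiently transfected with GAL4-UAS reporter units that report activity of exogenous chimeric NR-Gal4 proteins, then exposed to compound for 24 h. Reporter mRNA was quantified by RT-PCR with capillary electrophoresis fluorescence, as gain of signal over DMSO.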

[10] = biological target: human RAR-related Orphan Receptor gamma (RORg), RORC (gene 6097) (UniProt P51449); test: ATG_RORg_TRANS: Attagene TRANS-FACTORIAL HepG2 Assay for human RAR-related Orphan Receptor gamma (RORg) (AID 2283011)
In short: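 HepG2 cells transiently transfected with GAL4-UAS reporter units and chimeric RORg-Gal4 construct; after 24 h chemical exposure, reporter mRNA measured by RT-PCR with fluorescent capillary electrophoresis, gain of signal fitted against DMSO.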

[11] = BSK_3C_TissueFactor: BioMAP Diversity Plus: 3C Assay for Tissue Factor Biomarker Activity (AID 2282997; active means hit-call score of the fitted dose curve at least 0.9, where 1 is the maximum; inactive means score below 0.9); conditions: BioMAP 3C HUVEC, tissue factor biomarker readout; actives raise or lower the signal
In short: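 HUVEC were treated 24 h, then surface tissue factor measured by ELISA and fitted bidirectionally against DMSO. Parallel SRB total-protein staining assessed overt cytotoxicity at the same time point.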

[12] = BSK_3C_uPAR: BioMAP Diversity Plus: 3C Assay for Urokinase-type plasminogen activator receptor (uPAR) Biomarker Activity (AID 2282998; active means hit-call score of the fitted dose curve at least 0.9, where 1 is the maximum; inactive means score below 0.9); conditions: BioMAP 3C HUVEC, uPAR biomarker ELISA; actives raise or lower the signal
In short: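 Dose primary human umbilical vein endothelial cells, incubate 24 h, measure cell-surface uPAR by ELISA, then fit the signal in both directions against the DMSO negative control.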

[13] = BSK_3C_VCAM1: BioMAP Diversity Plus: 3C Assay for Vascular cell adhesion molecule 1 (VCAM1) Biomarker Activity (AID 2282999; active means hit-call score of the fitted dose curve at least 0.9, where 1 is the maximum; inactive means score below 0.9); conditions: BioMAP 3C HUVEC, VCAM1 ELISA, cytokine-stimulated; actives raise or lower the signal
In short: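 Endothelial cells from human umbilical vein are treated with test chemical. At 24 h, VCAM-1 is measured by ELISA, and responses in either direction are fitted relative to DMSO.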

[14] = BSK_4H_Eotaxin3: BioMAP Diversity Plus: 4H Assay for Eotaxin 3 Biomarker Activity (AID 2283000; active means hit-call score of the fitted dose curve at least 0.9, where 1 is the maximum; inactive means score below 0.9;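 further: CCL26 protein level quantified by ELISA in parallel with SRB cytotoxicity check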); conditions: primary human endothelial cells (HUVEC); actives raise or lower the signal
In short: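 Eotaxin-3 (CCL26) levels were measured by ELISA in HUVEC primary cultures 24 h post-dosing. Gain or loss of signal was fitted in both directions, with DMSO serving as baseline and negative control.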

[15] = biological target: human Peroxisome Proliferator-activated Receptor alpha (PPARa), PPARA (gene 5465) (UniProt Q07869); test: ATG_PPARa_TRANS: Attagene TRANS-FACTORIAL HepG2 Assay for human Peroxisome Proliferator-activated Receptor alpha (PPARa) (AID 2283001)
In short: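 Reporter transcripts from GAL4-UAS units in transfected HepG2 were quantified 24 h after dosing. Detection used reverse transcription, PCR, fluorescent primer extension and capillary electrophoresis, with DMSO as baseline.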

[16] = read-out: Intercellular Adhesion Molecule 1 (ICAM1), ICAM1 (gene 3383); test: BSK_3C_ICAM1: BioMAP Diversity Plus: 3C Assay for Intercellular Adhesion Molecule 1 (ICAM1) Biomarker Activity (AID 2283003; active means hit-call score of the fitted dose curve at least 0.9, where 1 is the maximum; inactive means score below 0.9); conditions: primary human endothelial cells (HUVEC); actives raise or lower the signal
In short: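 Primary human umbilical vein endothelial cells in the BioMAP 3C system were exposed to chemicals for 24 h, then ICAM-1 was quantified by ELISA. Activity was fitted bidirectionally against the DMSO negative control baseline.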

[17] = BSK_3C_Proliferation: Cell Proliferation Assessment in the BioMAP Diversity Plus: 3C Assay (AID 2283006; active means hit-call score of the fitted dose curve at least 0.9, where 1 is the maximum; inactive means score below 0.9); conditions: primary human endothelial cells (HUVEC)
In short: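 Human umbilical vein endothelial cells were grown sub-confluent and exposed to chemical for 48 h, then fixed with 10% TCA and stained with 0.1% sulforhodamine B; absorbance at 560 nm gave relative cell number, fitted bidirectionally against DMSO baseline.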

[18] = biological target: human Retinoic Acid Receptor gamma (RARg), RARG (gene 5916) (UniProt P13631); test: ATG_RARg_TRANS: Attagene TRANS-FACTORIAL HepG2 Assay for human Retinoic Acid Receptor gamma (RARg) (AID 2283009)
In short: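 HepG2 cells transiently transfected with multiplexed reporter units expressing chimeric RARg-GAL4 and GAL4-UAS-driven reporters; 24 h compound exposure. Reporter mRNA quantified by RT-PCR with fluorescent labelling and capillary electrophoresis; gain-of-signal fitted relative to DMSO baseline.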

[19] = biological target: Retinoic acid receptor alpha (Homo sapiens) (UniProt P10276); test: ATG_RARa_TRANS: Attagene TRANS-FACTORIAL HepG2 Assay for human Retinoic Acid Receptor alpha (RARa) (AID 2283005)
In short: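 Reporter transcripts, measured by RT-PCR with fluorescent labeling and capillary electrophoresis after 24 h dosing, reflect activity of an exogenous human RARa–GAL4 fusion in transiently transfected HepG2. Fitted for increase relative to DMSO.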

Measured: AC50

Chain of human Retinoid X Receptor beta (RXRb), RXRB (gene 6257) (P28702 whole entry, looked up, the tested form may be a part): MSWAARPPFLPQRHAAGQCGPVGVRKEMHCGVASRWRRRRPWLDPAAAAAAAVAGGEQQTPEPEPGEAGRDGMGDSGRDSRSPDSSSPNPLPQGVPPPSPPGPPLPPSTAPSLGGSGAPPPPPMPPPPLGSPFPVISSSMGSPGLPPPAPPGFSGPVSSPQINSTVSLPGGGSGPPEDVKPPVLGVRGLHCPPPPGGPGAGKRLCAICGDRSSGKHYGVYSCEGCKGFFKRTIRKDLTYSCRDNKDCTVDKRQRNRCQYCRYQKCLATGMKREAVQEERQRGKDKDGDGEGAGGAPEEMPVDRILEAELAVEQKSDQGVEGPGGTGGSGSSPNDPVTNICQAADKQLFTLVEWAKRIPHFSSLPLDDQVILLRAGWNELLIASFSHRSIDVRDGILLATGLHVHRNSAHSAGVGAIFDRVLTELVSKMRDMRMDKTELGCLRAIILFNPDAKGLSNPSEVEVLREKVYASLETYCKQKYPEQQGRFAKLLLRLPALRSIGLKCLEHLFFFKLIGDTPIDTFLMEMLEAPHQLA
Chain of Retinoic acid receptor RXR-alpha (Homo sapiens) (P19793 whole entry, looked up, the tested form may be a part): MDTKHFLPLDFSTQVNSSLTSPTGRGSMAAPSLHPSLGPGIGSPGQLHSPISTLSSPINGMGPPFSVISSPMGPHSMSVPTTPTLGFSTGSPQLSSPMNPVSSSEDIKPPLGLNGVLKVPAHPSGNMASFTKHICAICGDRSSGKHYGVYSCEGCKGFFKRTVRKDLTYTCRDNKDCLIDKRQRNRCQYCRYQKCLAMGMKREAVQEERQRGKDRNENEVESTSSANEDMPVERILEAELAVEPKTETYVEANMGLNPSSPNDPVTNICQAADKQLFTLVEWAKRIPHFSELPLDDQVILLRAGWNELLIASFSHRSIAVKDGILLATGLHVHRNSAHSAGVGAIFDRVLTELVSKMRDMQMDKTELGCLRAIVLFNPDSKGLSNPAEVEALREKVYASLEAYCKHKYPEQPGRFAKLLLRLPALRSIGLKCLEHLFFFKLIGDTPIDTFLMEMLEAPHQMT
Chain of Peroxisome proliferator-activated receptor gamma (Homo sapiens) (P37231 whole entry, looked up, the tested form may be a part): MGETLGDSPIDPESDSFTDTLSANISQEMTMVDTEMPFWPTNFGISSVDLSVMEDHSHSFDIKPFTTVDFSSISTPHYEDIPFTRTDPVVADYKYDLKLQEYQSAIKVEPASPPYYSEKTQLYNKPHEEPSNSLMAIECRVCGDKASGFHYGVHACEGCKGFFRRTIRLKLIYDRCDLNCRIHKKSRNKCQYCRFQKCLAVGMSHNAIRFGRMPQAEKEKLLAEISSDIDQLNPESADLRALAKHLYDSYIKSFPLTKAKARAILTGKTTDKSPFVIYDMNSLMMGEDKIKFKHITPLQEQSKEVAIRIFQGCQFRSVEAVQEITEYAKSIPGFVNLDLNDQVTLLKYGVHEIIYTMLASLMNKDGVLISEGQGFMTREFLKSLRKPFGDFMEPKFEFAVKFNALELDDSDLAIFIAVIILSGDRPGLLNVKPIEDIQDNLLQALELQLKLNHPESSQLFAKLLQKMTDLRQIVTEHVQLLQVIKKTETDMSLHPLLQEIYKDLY
Chain of Cellular tumor antigen p53 (Homo sapiens) (P04637 whole entry, looked up): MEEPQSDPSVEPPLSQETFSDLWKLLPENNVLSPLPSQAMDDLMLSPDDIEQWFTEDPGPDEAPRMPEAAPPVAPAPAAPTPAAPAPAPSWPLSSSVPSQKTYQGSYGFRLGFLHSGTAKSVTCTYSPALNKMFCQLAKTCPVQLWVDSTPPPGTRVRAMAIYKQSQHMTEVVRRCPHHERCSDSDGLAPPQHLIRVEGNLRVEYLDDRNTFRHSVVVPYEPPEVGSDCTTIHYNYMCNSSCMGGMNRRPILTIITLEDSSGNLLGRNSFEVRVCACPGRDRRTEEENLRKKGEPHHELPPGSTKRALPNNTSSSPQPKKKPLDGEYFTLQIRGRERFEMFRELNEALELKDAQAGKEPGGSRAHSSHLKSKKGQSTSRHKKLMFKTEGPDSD
Chain of human Thyroid Receptor alpha (THRa1), THRA (gene 7067) (P10827 whole entry, looked up, the tested form may be a part): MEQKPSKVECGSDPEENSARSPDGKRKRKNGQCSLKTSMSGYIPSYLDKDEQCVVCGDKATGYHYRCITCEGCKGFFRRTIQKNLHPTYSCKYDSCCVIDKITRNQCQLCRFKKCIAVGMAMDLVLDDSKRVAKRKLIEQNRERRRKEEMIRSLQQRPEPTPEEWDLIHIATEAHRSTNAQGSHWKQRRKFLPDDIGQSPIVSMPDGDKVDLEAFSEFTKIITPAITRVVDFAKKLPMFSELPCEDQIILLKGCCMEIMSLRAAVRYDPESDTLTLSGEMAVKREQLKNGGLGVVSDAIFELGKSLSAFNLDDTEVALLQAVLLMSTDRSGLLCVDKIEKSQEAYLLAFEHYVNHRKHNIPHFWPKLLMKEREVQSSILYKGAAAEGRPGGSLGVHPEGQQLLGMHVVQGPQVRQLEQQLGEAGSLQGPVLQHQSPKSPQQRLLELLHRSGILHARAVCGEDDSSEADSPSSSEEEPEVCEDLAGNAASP
Chain of human RAR-related Orphan Receptor beta (RORb), RORB (gene 6096) (Q92753 whole entry, looked up, the tested form may be a part): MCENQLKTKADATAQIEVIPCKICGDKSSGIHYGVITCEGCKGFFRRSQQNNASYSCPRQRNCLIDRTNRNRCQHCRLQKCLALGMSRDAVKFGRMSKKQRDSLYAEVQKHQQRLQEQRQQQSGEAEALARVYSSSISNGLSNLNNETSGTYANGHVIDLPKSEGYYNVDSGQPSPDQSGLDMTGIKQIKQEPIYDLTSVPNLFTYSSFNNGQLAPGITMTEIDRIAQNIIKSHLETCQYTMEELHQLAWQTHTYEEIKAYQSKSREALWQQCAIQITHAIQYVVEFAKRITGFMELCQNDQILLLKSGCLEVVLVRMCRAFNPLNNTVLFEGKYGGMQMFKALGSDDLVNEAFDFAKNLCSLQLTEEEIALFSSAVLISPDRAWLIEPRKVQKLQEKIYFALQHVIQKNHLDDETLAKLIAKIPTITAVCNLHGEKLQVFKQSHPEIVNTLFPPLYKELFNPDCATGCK
Chain of human Retinoic Acid Receptor beta (RARb), RARB (gene 5915) (P10826 whole entry, looked up, the tested form may be a part): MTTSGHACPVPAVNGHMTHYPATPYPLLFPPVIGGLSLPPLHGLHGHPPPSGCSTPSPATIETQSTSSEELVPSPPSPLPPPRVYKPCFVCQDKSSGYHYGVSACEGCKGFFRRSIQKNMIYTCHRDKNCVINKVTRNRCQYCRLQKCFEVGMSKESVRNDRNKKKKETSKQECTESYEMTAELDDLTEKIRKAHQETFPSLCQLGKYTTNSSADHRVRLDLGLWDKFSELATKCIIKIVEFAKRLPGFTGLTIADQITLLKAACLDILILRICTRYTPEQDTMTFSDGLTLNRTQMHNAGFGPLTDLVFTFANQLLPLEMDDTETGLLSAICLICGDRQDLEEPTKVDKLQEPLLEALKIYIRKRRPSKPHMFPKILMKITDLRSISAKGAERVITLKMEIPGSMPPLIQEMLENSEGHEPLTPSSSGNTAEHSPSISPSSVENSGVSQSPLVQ
Chain of Nuclear receptor subfamily 1 group I member 2 (Homo sapiens) (O75469 whole entry, looked up, the tested form may be a part): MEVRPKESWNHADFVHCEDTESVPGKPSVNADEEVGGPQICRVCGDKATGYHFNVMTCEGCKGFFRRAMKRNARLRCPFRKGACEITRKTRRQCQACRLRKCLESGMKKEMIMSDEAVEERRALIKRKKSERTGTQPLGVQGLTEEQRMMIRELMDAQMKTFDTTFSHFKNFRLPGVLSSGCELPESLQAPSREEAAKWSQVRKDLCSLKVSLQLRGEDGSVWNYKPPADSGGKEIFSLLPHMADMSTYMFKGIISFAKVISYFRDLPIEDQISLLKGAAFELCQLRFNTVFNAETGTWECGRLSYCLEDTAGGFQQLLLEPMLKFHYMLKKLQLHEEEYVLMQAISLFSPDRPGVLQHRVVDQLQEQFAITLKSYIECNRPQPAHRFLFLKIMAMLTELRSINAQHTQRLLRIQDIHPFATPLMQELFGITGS
Chain of Retinoic acid receptor alpha (Homo sapiens) (P10276 whole entry, looked up, the tested form may be a part): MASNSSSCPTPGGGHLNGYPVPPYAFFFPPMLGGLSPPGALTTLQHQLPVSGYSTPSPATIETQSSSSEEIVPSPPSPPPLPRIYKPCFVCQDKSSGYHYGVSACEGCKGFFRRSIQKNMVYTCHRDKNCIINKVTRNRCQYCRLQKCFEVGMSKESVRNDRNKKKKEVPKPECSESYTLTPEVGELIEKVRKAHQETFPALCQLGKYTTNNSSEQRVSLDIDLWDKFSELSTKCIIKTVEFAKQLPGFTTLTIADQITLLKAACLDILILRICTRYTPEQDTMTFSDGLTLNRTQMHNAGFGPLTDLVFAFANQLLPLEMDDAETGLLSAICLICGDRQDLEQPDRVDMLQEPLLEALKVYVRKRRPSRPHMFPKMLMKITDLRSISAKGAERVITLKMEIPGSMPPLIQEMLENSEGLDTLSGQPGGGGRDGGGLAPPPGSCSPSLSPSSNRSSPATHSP
Chain of human RAR-related Orphan Receptor gamma (RORg), RORC (gene 6097) (P51449 whole entry, looked up, the tested form may be a part): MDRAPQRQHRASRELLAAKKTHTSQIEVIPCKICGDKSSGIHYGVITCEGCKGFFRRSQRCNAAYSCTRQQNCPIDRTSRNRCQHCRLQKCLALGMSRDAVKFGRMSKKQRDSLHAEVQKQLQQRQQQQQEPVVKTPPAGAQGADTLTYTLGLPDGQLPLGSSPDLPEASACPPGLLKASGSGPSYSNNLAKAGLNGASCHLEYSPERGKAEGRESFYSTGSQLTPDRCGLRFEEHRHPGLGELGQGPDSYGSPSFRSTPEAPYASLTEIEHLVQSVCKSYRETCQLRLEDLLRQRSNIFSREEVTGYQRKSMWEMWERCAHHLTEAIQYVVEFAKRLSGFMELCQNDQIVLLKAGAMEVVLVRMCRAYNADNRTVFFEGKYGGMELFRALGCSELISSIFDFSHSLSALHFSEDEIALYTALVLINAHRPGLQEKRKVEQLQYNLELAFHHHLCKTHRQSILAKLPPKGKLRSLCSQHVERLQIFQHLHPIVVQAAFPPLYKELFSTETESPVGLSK

O=[N+]([O-])c1ccc(Cl)c([N+](=O)[O-])c1
inactive: [1] | [2] | [3]

C=C(C)C(=O)OCC(CC)CCCC (stereo unspecified)
inactive: [1] | [2] | [4] | [5] | [6] | [7] | [8]

CCOP(=S)(OCC)O/N=C(\C#N)c1ccccc1
inactive: [1] | [2] | [6]
active: [4] 10.6 µM | [5] 1.54 µM | [7] 27.5 µM

CCCCN(CCCCO)N=O
inactive: [1] | [2] | [4] | [5] | [3] | [6] | [7] | [8]

CCC[CH2][Sn]([Cl])([Cl])[CH2]CCC
inactive: [2] | [8]
active: [1] 0.949 µM | [4] 0.73 µM

O=C=Nc1ccc(Cl)cc1
inactive: [1] | [2] | [9] | [4] | [5] | [7] | [8]

ClCc1ccccc1CCl
active: [1] 21.2 µM | [2] 50.7 µM | [4] 2.49 µM | [6] 57.4 µM
inactive: [9] | [5] | [10] | [7]

Cc1cc(C)cc(C)c1
not listed: [2] | [4] | [5] | [7] | [10] | [19]
inactive: all other assays above

CC(C)C(C)(N)C#N (stereo unspecified)
inactive: [1] | [2] | [19] | [5] | [6]

CCCCCCCCCCCCCl
active: [7] 65.2 µM
inactive: [1] | [2] | [19] | [4] | [5] | [10] | [8]

O=NN1CCCCCC1
inactive: [1] | [2] | [4] | [5] | [6] | [7] | [8]
